High-throughput results deposited in PubChem by Johns Hopkins Ion Channel Center.
KCNQ2 inh: rat KCNQ2 potassium channel inhibitors, primary screen, cell-based, CHO-K1, FluxOR thallium flux, B-score; 1.1% of 310,000 active; Potassium voltage-gated channel subfamily KQT member 2 (Rattus norvegicus), O88943; 20 min; stronger effect = lower value; B-score at 10 µM;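 active = fluorescence ratio B-score at most minus 3 library SDs, with starting brightness B-score within 2 library SDs, cut at about -5.5 in these data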
KCNQ2 pot: potentiators of rat KCNQ2 potassium channel; AID 2239, 2010; B-score at 10 µM; Potassium voltage-gated channel subfamily KQT member 2 (Rattus norvegicus), O88943; CHO-K1 KCNQ2, FluxOR thallium flux fluorescence; stronger effect = higher value; 0.54% of 310,000 active;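 active = fluorescence ratio B-score at least 3 SD of library B-scores, with initial fluorescence B-score within 3 of them, cut at about 5.3 in these data; same plate scores as AID 2156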;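 note: B-score of peak minus minimum over baseline fluorescence ratio after K+ and Tl+ stimulus; positive B-score means potentiation of KCNQ2 with more thallium influx and brighter signal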
Kir21 conf inh: mouse Kir2.1 channel blockers, retest, confirmation, cell-based, FluxOR thallium flux, duplicate; 41% of 2,300 active; AID 2032, 2009; Tl flux remaining, % of negative control (stronger effect = lower value), % at 10 µM; shares compounds with KCNQ2 pot; Kir2.1-expressing cells, FluxOR thallium flux fluorescence; stronger effect = lower value;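 active = Primary-screen hit whose thallium flux fell at least 3 control SD below untreated wells in both duplicates, with normal baseline fluorescence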;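 note: 0% = blank wells without stimulus and 100% = stimulated no-compound controls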
HEK293 ctr: parental HEK293 activity in Kir2.1 inhibitor counter-screen; shares compounds with KCNQ2 pot; parental HEK293 cells, FluxOR thallium flux fluorescence; 0% = unstimulated blank wells; FluxOR signal as % of negative control (100 = no effect), % at 10 µM; 19% of 2,300 active; AID 2105;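 active = dye signal at least 3 control SD above or below untreated wells in both duplicates, raw fluorescence within 3, either direction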;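 note: percent is based on the flux ratio of peak minus minimum fluorescence over baseline F0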
CHO-K1 ctr: nonspecific thallium flux increase in parental CHO-K1, confirmation, counter-screen for KCNQ2 potentiator project, cell-based, FluxOR thallium flux, duplicate | parental CHO-K1 cells, FluxOR thallium flux fluorescence; zero = vehicle mean+3SD, 100% = vehicle-minus-blank window | 43% of 1,200 active | activity increase over 3SD of controls, % at 10 µM | shares compounds with KCNQ2 pot;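 active = signal rise of at least 3 SD above the untreated control mean, in both duplicate wells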;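 note: counter screen of KCNQ2 potentiator hits so any rise reflects channel-independent effects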
KCNQ1 sel pot: human KCNQ1 channel potentiation off-target, confirmation, selectivity assay for KCNQ2 potentiator project, cell-based, CHO, FluxOR thallium flux; shares compounds with KCNQ2 pot; CHO KCNQ1 stable, FluxOR thallium flux fluorescence; beyond 3SD, as % of vehicle-control signal; activation over 3SD threshold, % at 10 µM; 28% of 1,200 active; AID 2283, 2010;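 active = fluorescence ratio rise of at least 3 SD of vehicle wells above their mean, in both replicate wells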;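 note: 0% = vehicle mean plus 3 SD and 100% = vehicle minus unstimulated blank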
KCNQ2 pot confirm: rat KCNQ2 channel potentiators, confirmation, cell-based, CHO, FluxOR thallium flux, duplicate. potentiation, less the hit threshold, % at 10 µM. CHO-KCNQ2 cells, FluxOR thallium flux fluorescence. 68% of 1,200 active. shares compounds with KCNQ2 pot. AID 2287, 2010;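 active = fluorescence ratio rising 3 SD or more over the vehicle control mean in both replicates, plus primary screen hit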;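 note: peak minus minimum thallium fluorescence divided by baseline after K/Tl stimulus; 0% = vehicle mean plus 3 SD and 100% = vehicle minus unstimulated blank difference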
Kir21 spec: mouse Kir2.1 channel activation off-target, confirmation, selectivity assay for KCNQ2 potentiator project, cell-based, HEK293, FluxOR thallium flux | activity over 3SD threshold, % at 10 µM | HEK293 Kir2.1, FluxOR thallium flux fluorescence | AID 2345, 2010 | 2% of 1,200 active | shares compounds with KCNQ2 pot;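 active = fluorescence ratio rise of at least 3 SD above the vehicle-control mean, seen in both replicates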;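 note: 0% = vehicle mean plus 3 SD and 100% = vehicle minus no-stimulus blank window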
KCNQ2 W236L pot: potentiators of retigabine-insensitive KCNQ2 W236L, mechanism study for KCNQ2 potentiator project, cell-based, rat KCNQ2 W236L, CHO, automated patch clamp | shares compounds with KCNQ2 pot | automated patch clamp current | current increase over 3SD of negative controls (%), stronger effect = higher value, % at 25 µM | 10% of 940 active | AID 2558, 2010;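 active = current increase at least 3 SD of the untreated controls above them in both duplicate recordings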
Target sequence (O88943 whole entry W236L, looked up): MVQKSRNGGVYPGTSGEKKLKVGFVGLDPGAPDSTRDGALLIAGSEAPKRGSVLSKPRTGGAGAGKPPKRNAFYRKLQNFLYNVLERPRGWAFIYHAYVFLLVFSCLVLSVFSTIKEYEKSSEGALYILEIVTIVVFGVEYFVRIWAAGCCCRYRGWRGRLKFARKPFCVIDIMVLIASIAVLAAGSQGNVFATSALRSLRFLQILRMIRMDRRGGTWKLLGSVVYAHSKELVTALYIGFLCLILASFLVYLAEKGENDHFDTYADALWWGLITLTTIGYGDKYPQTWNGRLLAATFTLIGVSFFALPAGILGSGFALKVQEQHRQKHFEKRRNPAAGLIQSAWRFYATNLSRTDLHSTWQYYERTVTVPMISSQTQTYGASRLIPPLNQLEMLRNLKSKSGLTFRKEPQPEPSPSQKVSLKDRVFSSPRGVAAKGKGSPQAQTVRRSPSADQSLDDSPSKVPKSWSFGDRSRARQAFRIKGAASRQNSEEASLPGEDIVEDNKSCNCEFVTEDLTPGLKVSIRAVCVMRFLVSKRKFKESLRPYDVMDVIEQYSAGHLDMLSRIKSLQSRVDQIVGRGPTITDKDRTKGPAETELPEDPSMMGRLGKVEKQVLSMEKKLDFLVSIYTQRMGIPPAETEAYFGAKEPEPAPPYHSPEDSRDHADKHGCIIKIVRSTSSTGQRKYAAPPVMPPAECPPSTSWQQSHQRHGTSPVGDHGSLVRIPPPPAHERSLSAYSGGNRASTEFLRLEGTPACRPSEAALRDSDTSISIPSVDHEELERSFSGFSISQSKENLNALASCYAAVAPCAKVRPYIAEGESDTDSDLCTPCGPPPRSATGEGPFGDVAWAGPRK
* = called active by the depositor; i = inactive; x = not tested or not shown. Compounds with a hit are over-represented: about 1.6% of the library has one in this group of screens.

SMILES	KCNQ2 inh	KCNQ2 pot	Kir21 conf inh	HEK293 ctr	CHO-K1 ctr	KCNQ1 sel pot	KCNQ2 pot confirm	Kir21 spec	KCNQ2 W236L pot
COc1ccc(C(=O)NNc2ccccc2)cc1	i	x	x	x	x	x	x	x	x
CN(C)CCC(=O)C(Cc1ccccc1)c1ccccc1 (stereo not given)	i	x	x	x	x	x	x	x	x
COc1cccc(NC(=O)c2nc(S(C)(=O)=O)ncc2Cl)c1	i	x	63%*	64%*	x	x	x	x	x
CC1(C)CC(=O)C(C2C3=C(CC(C)(C)CC3=O)Oc3c(Br)cc(Br)cc32)=C(O)C1 (stereo not given)	i	x	x	x	x	x	x	x	x
CCOc1ccc(C(=O)N2CCCC2)cc1	i	0.53	x	x	x	x	x	x	x
COc1ccccc1C(=O)NNC(=O)c1ccc(Cl)cc1	i	0.04	x	x	x	x	x	x	x
CC1CN(C(=O)c2ccc(COc3ccc(C(C)C)cc3)o2)CC(C)O1 (stereo not given)	i	x	x	x	x	x	x	x	x
COc1ccc(C(CNC(=O)COc2ccc(C)c(C)c2)N2CCCCC2)cc1 (stereo not given)	i	x	x	x	x	x	x	x	x
CNC[C@@H](Cc1ccccc1)NC[C@@H](CC1CCCCC1)NCCCc1ccccc1	-6.2*	-6.2	i	i	x	x	x	x	x
CCCCSCCCNC(=O)Nc1cccc(OC)c1	i	8.6*	i	i	-14	-16	15*	-36	i
COc1ccccc1NC(=O)c1cc(C)nc2ccccc12	i	x	x	x	x	x	x	x	x
Cc1ccnc(Nc2nc(-c3sc(C)nc3C)cs2)c1	i	2.9	x	x	x	x	x	x	x
O=C(CNc1cccc(S(=O)(=O)N2CCCC2)c1)Nc1ccc(F)c(F)c1	i	0.02	x	x	x	x	x	x	x
CCCCn1c(NC(=O)c2ccc(F)cc2)c(C#N)c2nc3ccccc3nc21	i	5.7*	i	66%*	103*	-8	-4	-38	i
CC(C)Cc1nc(SCC(=O)N2CCCCC2)c2c(=O)n(C)c(=O)n(C)c2n1	i	27*	i	i	-24	-5	121*	-16	i
CC1(C)CC(=O)C(C(c2ccncc2)C2C(=O)CC(C)(C)CC2=O)C(=O)C1	i	x	x	x	x	x	x	x	x
CC(C)(C)c1ccc(OCCNCc2ccccc2)cc1	i	x	x	x	x	x	x	x	x
CCOC(=O)N1CCC(c2cc(=O)n3[nH]cc(C(=O)OC)c3n2)CC1	i	x	x	x	x	x	x	x	x
O=C(CCC1CCCCC1)Nc1c2c(nn1-c1ccc(F)cc1)CS(=O)C2 (stereo not given)	i	10*	i	i	-31	19*	47*	-31	i
CCN(c1ccccc1)S(=O)(=O)c1ccc(F)cc1	i	x	54%*	i	x	x	x	x	x
CCc1ccc(NC(=O)CSc2nnc(CNC(=O)c3cccs3)o2)cc1	i	0.56	x	x	x	x	x	x	x
Cc1cc(C)c(OCCNCc2ccccc2)c(C)c1	i	x	x	x	x	x	x	x	x
CCCn1c2ccccc2c2cnn(CC(=O)NC3CCCC(C)C3C)c(=O)c21 (stereo not given)	i	x	x	x	x	x	x	x	x
COc1ccc(C(=O)NC(=S)N2CCNC(=O)C2)cc1Br	i	1.3	x	x	x	x	x	x	x
CCCN(CCC)C(=S)NC(=O)c1ccc(Cl)cc1Cl	i	16*	i	394%*	-13	-3	67*	-11	i
SMILES	KCNQ2 inh	KCNQ2 pot	Kir21 conf inh	HEK293 ctr	CHO-K1 ctr	KCNQ1 sel pot	KCNQ2 pot confirm	Kir21 spec	KCNQ2 W236L pot
Clc1ccc(OCCCNCc2ccccc2)c2ccccc12	-7.6*	-7.6	14%*	74%*	x	x	x	x	x
CSc1nc(C(C)C)ccc1CNC(=O)CC(C)c1ccccc1 (stereo not given)	i	30*	i	i	-11	35*	112*	-27	i
Cc1ccc2[nH]c3c(N4CCN(Cc5ccccc5)CC4)ncnc3c2c1	i	x	x	x	x	x	x	x	x
C=CCNCCCCOc1c(Cl)cc(C)cc1Br	i	0.5	35%*	i	x	x	x	x	x
O=[N+]([O-])c1cc(C(F)(F)F)ccc1Sc1nccn1Cc1ccccc1	i	x	58%*	i	x	x	x	x	x
COc1ccc(-c2oc3ccccc3c(=O)c2OCC(=O)O)cc1	i	0.85	x	x	x	x	x	x	x
COc1ccc(CNC(=O)CN2C(=O)C(c3ccccc3)Oc3cccnc32)cc1 (stereo not given)	i	1.9	x	x	x	x	x	x	x
COc1ccc(-n2c(COc3ccccc3)nnc2SCc2ccc(C#N)cc2)cc1	i	0.05	x	x	x	x	x	x	x
O=C(NC1CC(=O)N(c2cccc(F)c2)C1)C(=O)c1c[nH]c2ccccc12 (stereo not given)	i	1.3	x	x	x	x	x	x	x
COc1ccc2c(c1)CCCN2C(N)=O	i	x	x	x	x	x	x	x	x
COc1cc(NC(=O)C/C(C)=N/NC(=O)C(=O)NCCO)c(OC)cc1Cl	i	1.1	x	x	x	x	x	x	x
O=C(Nc1sc2c(c1C(=O)O)CCCC2)c1ccc(Cl)cc1	i	7.9*	i	i	-10	-21	-5	-30	x
Cc1nc(N2CCN(c3ccccn3)CC2)c2c(C)c(C(=O)Nc3c(F)cc(F)cc3Br)sc2n1	i	x	x	x	x	x	x	x	x
Cc1cc(Cl)ccc1OCC(=O)N1CCCN(C(=O)COc2ccc(Cl)cc2C)CC1	i	x	x	x	x	x	x	x	x
CON/C=N/C(=S)Nc1ncc(C(F)(F)F)cc1Cl	i	12*	i	218%*	-22	32*	18*	-21	i
CC(C)(C)c1ccc(OCCC(=O)OCC(=O)Nc2ccc(N3CCOCC3)cc2)cc1	i	5.5*	i	i	15*	-11	-12	-38	i
N#C/C(=N\Nc1cccc(C(F)(F)F)c1)C(=O)c1csc(-c2cccnc2)n1	i	6.4*	i	70%*	19*	-2	-4	-36	x
CC(C)(C)N(Cc1ccccc1)C(=O)COc1cccnc1[N+](=O)[O-]	i	x	x	x	x	x	x	x	x
O=C(CN1CCCCC1)NNc1nc(-c2ccccc2)c2cc(Br)ccc2n1	i	11*	i	i	75*	-11	71*	-39	i
O=[N+]([O-])c1ccc(-c2nnc(-c3ccccc3)c(N3CCOCC3)n2)cc1	i	x	x	x	x	x	x	x	x
CCCc1cc(-c2[nH]ncc2-c2ccc(C(=O)OCC)o2)c(O)cc1O	i	1.2	x	x	x	x	x	x	x
COc1ccc(Nc2c3c(nc4ccccc24)CCC3)cc1	i	x	42%*	i	x	x	x	x	x
